An excerpt weighted towards active compounds, which were near 6.3% of everything screened.
MK inhibit: inhibitors of Streptococcus pneumoniae mevalonate kinase. 0.48% of 65,000 active. inhibition, % at 10 µM. purified MK, PK/LDH-coupled NADH absorbance 340 nm. AID 555;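 active = ranked among the strongest by inhibition in the single 10 µM screen, a fixed top-ranked set picked for dose follow-up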
A340 absorber: compound absorbs light at 340 nm; fold change at 10 µM; 65,000 tested, under 10 active; AID 708; compound absorbance at 340 nm, fold over control;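 active = at 10 µM dose, initial 340 nm absorbance at least 2 fold that of control wells; inactive = change under 2 fold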;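 note: initial absorbance extrapolated from kinetic A340 decline of NADH oxidation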
NADH coupling: inhibitors of enzymes used to reach an NAD/NADH endpoint. 0.02% of 65,000 active. coupled PK/LDH NADH assays, four targets. IC50, µM (doses to about 10 µM);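 active = single-dose screening hits from any of four coupled enzyme assays that gave an IC50 when retested across doses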;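 note: the DPM-DC format reads NADH fluorescence rather than 340 nm absorbance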
Fluor 339 460: intrinsic fluorescence of library compounds, ex339/em460 – biochemical, MLSMR library, data from DPM-DC assay, artefact control, profiling panel; compound autofluorescence, ex339/em460 nm, NADH buffer; hits give high values; 1 = no-compound wells, NADH background; fluorescence fold increase at 10 µM; 5.5% of 65,000 active; AID 709;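 active = at 10 µM, mean starting fluorescence two-fold or more over control wells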;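 note: signal is the first read of a kinetic run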
Spn DPM-DC inh: S. pneumoniae DPM-DC inhibition | purified DPM-DC, PK/LDH coupled NADH fluorescence | calls only at 10 µM | 0.49% of 65,000 active | AID 556;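 active = the 320 compounds with the highest percent inhibition in the single-dose primary screen, excluding strongly autofluorescent ones, cut at about 32% in these data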;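 note: kinetic rate of NADH fluorescence loss reporting ADP formed by the decarboxylase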
Spn PMK inh: inhibitors of Streptococcus pneumoniae phosphomevalonate kinase. inhibition, % at 10 µM. 0.49% of 65,000 active. purified PMK, PK/LDH-coupled NADH absorbance 340 nm. AID 539;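 active = top-ranked compounds by inhibition in the single 10 µM screen, taking a fixed number of the strongest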
Hits are given with their value; - = inactive; . = no result given; + = active, no number.

SMILES | MK inhibit | A340 absorber | NADH coupling | Fluor 339 460 | Spn DPM-DC inh | Spn PMK inh
Cc1nc(SCC(=O)c2ccccc2)c(C#N)c(-c2ccco2)c1C(=O)NCc1ccco1 | - | - | - | - | - | -
COc1ccc(OCC(=O)N2CCN(C(=O)COc3ccc(Br)cc3)CC2)cc1 | - | - | - | - | - | -
CC(C)CNc1oc(-c2ccc(F)cc2)nc1C#N | - | - | - | 2.4 | . | -
O=C(CN(Cc1ccc2c(c1)OCO2)C(=O)CSc1nc2ccccc2o1)NC1CCCCC1 | - | - | - | - | - | -
CN(C)C=Nc1ncc2c([nH]c3ccccc32)c1C#N | - | - | - | 2.1 | - | -
CC(=O)COc1ccc2c3c(c(=O)oc2c1)CCCC3 | - | - | - | 3.9 | . | -
CCC(Oc1ccc2c(c1)C(=O)CC(C)(C)O2)C(=O)NCCN1CCCCCC1 (stereo not given) | - | - | - | 5 | . | -
CC(CCc1ccco1)NC(=O)Cn1ncc2c1-c1ccccc1OC2 (stereo not given) | - | - | - | - | - | -
Cc1ccc2c(c1)N(Cc1ccncc1)C(=O)C(C)O2 (stereo not given) | - | - | - | - | - | -
O=C(CN1CCOCC1)N1CCN(C(=O)CN2CCOCC2)CC1 | - | - | - | - | - | -
CSc1cccc(NC(=O)CN(C)S(=O)(=O)c2ccc(C)cc2)c1 | - | - | - | - | - | -
COc1ccccc1CNc1ccc(N2CCOCC2)c(C(=O)O)c1 | - | - | - | 2.2 | - | -
COc1cccc(/C=N/n2c(SC)nnc2-c2ccccc2)c1OC | - | - | - | 2.14 | . | -
O=C(O)C1C2C=CC(C2)C1C(=O)NC1CCS(=O)(=O)C1 (stereo not given) | - | - | - | - | - | -
CCNc1nc(C)cc(COC)c1C#N | - | - | - | 2.2 | . | -
CCCCN(C)Cc1c(C)[nH]c2ccc(OCC)cc2c1=O | - | - | - | 2.1 | . | -
Fc1ccc(-n2c(-c3ccco3)nc3nc4ccccc4nc32)cc1 | - | - | - | 5.14 | . | -
O=C(Nc1ccc2nn(-c3ccccc3)nc2c1)c1ccc(Br)o1 | - | - | - | - | + | -
COc1nc2ccccc2cc1-c1noc(-c2cccnc2)n1 | - | - | - | - | - | -
COc1ccc(-n2c(O)c(/C=N/n3cnnc3)c3ccccc3c2=O)cc1 | - | - | - | 2.1 | . | -
CCOC(=O)c1oc2nc3c(cc2c1N)COC(C)(C)C3 | - | - | - | 2.8 | - | -
COc1ccc(NC(=O)NCCCN2CCc3ccccc3C2)cc1 | - | - | - | - | - | -
Cc1csc(NC(=O)C2CCCO2)n1 (stereo not given) | - | - | - | - | - | -
O=S(=O)(NCc1cn2ccsc2n1)c1ccc2c(c1)OCCO2 | - | - | - | - | - | -
CCN(CC)c1cc(C)c2cc(NC(=O)CNC(C)=O)ccc2n1 | - | - | - | 2.2 | . | -
SMILES | MK inhibit | A340 absorber | NADH coupling | Fluor 339 460 | Spn DPM-DC inh | Spn PMK inh
COc1cc(NC(=O)CN2c3cccc4cccc(c34)S2(=O)=O)cc(OC)c1OC | - | - | - | 2.6 | - | -
COc1ccc(OC)c(S(=O)(=O)NCCC2=CCCCC2)c1 | - | - | - | - | - | -
CCN(CC)S(=O)(=O)c1cccc2cc(C(=O)O)c(O)cc12 | - | - | - | 2.14 | - | -
Cc1occc1C(=O)Nc1nnc(C(F)(F)F)s1 | 59.0 | - | - | - | + | 74.0
COc1ccccc1NC(=O)N(Cc1cc2cc(OC)c(OC)cc2[nH]c1=O)CC1CCCO1 (stereo not given) | - | - | - | 2.7 | - | -
Cn1nc(-c2ccc(OCC(=O)NCC3CCCO3)cc2)c2ccccc2c1=O (stereo not given) | - | - | - | - | - | -
COc1cccc(-c2nc(C(N)=O)c3[nH]c(=O)n(-c4ccccc4)c3n2)c1OC | - | - | - | - | - | -
O=C1CCCC2=C1C(c1cccs1)n1nc(SCc3ccccc3F)nc1N2 (stereo not given) | - | - | - | 2.2 | - | -
CCOC(=O)N1CCN(CC(=O)Nc2c(C(=O)OC)[nH]c3ccccc23)CC1 | - | - | - | - | - | -
COc1cc(OC)cc(C(=O)N2CCN(Cc3ccccc3C(F)(F)F)CC2)c1 | 50 | - | - | - | - | -
O=C(CN1c2cccc3cccc(c23)S1(=O)=O)NCc1ccc2c(c1)OCO2 | - | - | - | - | - | -
CCCOc1ccc2oc(=O)c3c(c2c1)CCCN3C(=O)CN1CCN(c2ncccn2)CC1 | - | - | - | - | - | -
C[C@H]1C[C@@H]2[C@H]([C@@H](O)C[C@@]3(C)[C@H]2CC[C@]3(O)C(=O)CO)[C@@]2(C)C=CC(=O)C=C12 | - | - | - | - | - | -
Fc1cccc(-n2c(-c3ccco3)nc3nc4ccccc4nc32)c1 | - | - | - | 3.59 | . | -
CCOC(=O)c1c(C(F)(F)C(F)(F)C(F)(F)C(F)(F)F)n[nH]c1C | - | - | - | - | - | -
O=C(NCc1ccco1)c1ccccc1NS(=O)(=O)c1ccc2c(c1)OCCO2 | - | - | - | 2.9 | + | -
COc1ccc2nc(C)c(C(=O)OCCN(C)C)cc2c1 | - | - | - | 2.08 | - | -
CN(CC(=O)N1CCc2ccccc21)S(=O)(=O)c1cccc2cccnc12 | - | - | - | - | - | -
O=C(Nc1ccc2nsnc2c1)c1ccc2c(c1)OCO2 | - | - | - | - | - | -
COc1ccc2oc(=O)cc(C)c2c1 | - | - | - | 2.62 | - | -
COc1ccc(C(=O)Nc2ccc(N3CCN(c4ccc(OC)cc4)CC3)c(C#N)c2)cc1 | - | - | - | 5.1 | . | -
O=C(COC(=O)c1cccc(NC(=O)c2ccco2)c1)c1ccc(Br)cc1 | - | - | - | - | - | -
CCN(CC)C(=O)CSc1nnc(-c2ccccn2)n1-c1ccc(C)c(C)c1 | - | - | - | - | - | -
Nc1c(C(=O)NC2CCCC2)sc2nc(-c3cccs3)ccc12 | - | - | - | 2.8 | + | -
CCOC(=O)CCc1c(C)n(CC)c2cc(-c3ccccc3OC)nn2c1=O | - | - | - | 3.65 | - | -
COc1ccc(-n2nc3c(c2NC(=O)c2cc4ccccc4oc2=O)CS(=O)(=O)C3)cc1 | - | - | - | - | - | -
COc1ccc(OC)c(C(=O)CSc2nnc(-c3ccc(OC)c(OC)c3)o2)c1 | - | - | - | 2 | - | -
COCCN1C=C(C(=O)OC)C(c2cc3c(cc2Br)OCO3)C(C(=O)OC)=C1 | - | - | - | - | - | -
CCn1c(=O)c2cc(C(=O)NCCN3CCOCC3)sc2c2ccccc21 | - | - | - | 2.1 | . | -
N#Cc1nc(-c2ccc(Cl)cc2)oc1N1CCCCC1 | - | - | - | 2.4 | . | -
